# Experiments:
# Test in all cases: DAPPL (digital affinity profiling via proximity ligation, sequencing); 10 mM Tris-HCl pH 7.5, 50 mM NaCl, 1 mM DTT, 4% glycerol, room temperature, 30 min; GST-TFs on glutathione beads, 16-mer random dsDNA library, 0.1% formaldehyde crosslink after washing; high values mean tight binding
# Conditions in all cases: protein: recombinant; tags: N-terminal GST; dsDNA, one strand shown
# [1] = biological target: ETV1 (Homo sapiens, UniProt P50549 1-477)
# Outline: (§1)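 Human transcription factors carrying a GST fusion were produced in yeast, bound to glutathione beads, tagged with DNA barcodes and pooled together with a tag-only sample. Each pool was held with 200 nmole of a random double-stranded 16-mer DNA library in Tris/NaCl/DTT/glycerol buffer for 30 min at room temperature, then washed, crosslinked in 0.1% formaldehyde, proximity-ligated with BsaI/T4 ligase (1 h, 37 °C), PCR-amplified and sequenced on an Illumina NextSeq500. Binding signal is the read frequency of each hexamer for a given factor divided by its frequency in the tag-only sample.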
# [2] = biological target: T1, ERF (Homo sapiens, UniProt P50548 1-548)
# T1 sequence: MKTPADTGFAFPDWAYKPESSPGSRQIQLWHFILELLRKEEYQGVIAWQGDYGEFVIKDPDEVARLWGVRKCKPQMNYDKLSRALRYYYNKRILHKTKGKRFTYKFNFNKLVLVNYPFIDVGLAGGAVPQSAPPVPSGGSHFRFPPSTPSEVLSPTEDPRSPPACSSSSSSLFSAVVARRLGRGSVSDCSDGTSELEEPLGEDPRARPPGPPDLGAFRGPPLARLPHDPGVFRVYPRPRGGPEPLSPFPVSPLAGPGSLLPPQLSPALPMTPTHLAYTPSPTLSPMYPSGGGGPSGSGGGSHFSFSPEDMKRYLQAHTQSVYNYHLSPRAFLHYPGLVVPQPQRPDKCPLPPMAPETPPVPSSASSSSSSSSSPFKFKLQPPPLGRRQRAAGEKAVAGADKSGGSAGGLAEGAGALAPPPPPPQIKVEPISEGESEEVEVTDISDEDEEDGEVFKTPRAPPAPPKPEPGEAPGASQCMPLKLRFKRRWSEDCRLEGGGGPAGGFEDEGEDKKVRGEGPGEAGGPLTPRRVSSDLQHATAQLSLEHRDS
# Outline: as §1
# [3] = biological target: T2, ETV3L (Homo sapiens, UniProt Q6ZN32 1-361)
# T2 sequence: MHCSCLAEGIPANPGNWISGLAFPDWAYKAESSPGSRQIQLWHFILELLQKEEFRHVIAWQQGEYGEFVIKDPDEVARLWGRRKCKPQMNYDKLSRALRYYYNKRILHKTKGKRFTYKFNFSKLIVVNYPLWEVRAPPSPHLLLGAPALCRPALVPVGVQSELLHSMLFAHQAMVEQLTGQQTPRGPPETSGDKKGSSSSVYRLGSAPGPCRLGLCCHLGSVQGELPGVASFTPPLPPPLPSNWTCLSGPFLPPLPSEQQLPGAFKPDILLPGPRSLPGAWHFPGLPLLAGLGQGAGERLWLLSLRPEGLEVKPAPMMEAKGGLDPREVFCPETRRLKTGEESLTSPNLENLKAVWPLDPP
# Outline: as §1
# [4] = biological target: T3, ETS2 (Homo sapiens, UniProt P15036 1-469)
# T3 sequence: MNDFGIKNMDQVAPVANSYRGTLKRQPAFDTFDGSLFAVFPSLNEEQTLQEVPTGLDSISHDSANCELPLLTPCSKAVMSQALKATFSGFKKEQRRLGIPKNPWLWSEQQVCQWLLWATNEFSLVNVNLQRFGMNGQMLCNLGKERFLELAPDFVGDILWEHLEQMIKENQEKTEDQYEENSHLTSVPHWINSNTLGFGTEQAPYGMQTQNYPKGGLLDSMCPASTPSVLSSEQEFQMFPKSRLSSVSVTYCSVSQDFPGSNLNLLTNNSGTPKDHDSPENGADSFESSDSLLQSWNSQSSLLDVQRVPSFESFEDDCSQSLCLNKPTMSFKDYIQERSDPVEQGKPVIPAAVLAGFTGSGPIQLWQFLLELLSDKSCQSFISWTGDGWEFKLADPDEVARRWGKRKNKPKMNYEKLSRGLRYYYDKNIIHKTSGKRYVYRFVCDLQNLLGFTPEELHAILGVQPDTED
# Outline: as §1
# [5] = biological target: T4, SPDEF (Homo sapiens, UniProt O95238 1-335)
# T4 sequence: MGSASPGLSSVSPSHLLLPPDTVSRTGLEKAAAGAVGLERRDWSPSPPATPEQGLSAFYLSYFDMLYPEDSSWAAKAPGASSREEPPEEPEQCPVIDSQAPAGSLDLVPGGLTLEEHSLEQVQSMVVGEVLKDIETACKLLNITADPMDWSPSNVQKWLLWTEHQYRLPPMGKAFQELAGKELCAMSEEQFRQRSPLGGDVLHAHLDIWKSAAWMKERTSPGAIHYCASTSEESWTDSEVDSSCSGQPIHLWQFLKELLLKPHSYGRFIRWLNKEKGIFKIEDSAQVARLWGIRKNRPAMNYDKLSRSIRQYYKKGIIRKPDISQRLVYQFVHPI
# Outline: as §1
# [6] = biological target: T5, ETV7 (Homo sapiens, UniProt Q9Y603 1-341)
# T5 sequence: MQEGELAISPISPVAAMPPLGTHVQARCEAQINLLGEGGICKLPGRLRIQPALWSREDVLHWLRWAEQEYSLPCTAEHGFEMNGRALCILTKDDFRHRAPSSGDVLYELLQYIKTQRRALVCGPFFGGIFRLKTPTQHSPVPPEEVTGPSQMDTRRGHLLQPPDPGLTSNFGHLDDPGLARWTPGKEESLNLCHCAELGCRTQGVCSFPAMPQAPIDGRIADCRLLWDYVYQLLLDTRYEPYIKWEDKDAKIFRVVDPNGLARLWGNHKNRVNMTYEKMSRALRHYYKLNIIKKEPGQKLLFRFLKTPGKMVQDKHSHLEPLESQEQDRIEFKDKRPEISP
# Outline: as §1
# [7] = biological target: T6, ELF5 (Homo sapiens, UniProt Q9UKW6-2 1-255)
# T6 sequence: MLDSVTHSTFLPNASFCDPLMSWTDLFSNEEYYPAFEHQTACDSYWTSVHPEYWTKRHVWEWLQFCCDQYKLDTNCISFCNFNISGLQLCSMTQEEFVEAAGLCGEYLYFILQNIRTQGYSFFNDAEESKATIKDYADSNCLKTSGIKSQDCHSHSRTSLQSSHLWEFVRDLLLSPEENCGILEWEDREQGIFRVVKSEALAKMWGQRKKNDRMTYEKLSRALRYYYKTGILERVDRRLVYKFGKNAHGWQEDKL
# Outline: as §1
# [8] = biological target: T7, ETV3 (Homo sapiens, UniProt P41162-2 1-143)
# T7 sequence: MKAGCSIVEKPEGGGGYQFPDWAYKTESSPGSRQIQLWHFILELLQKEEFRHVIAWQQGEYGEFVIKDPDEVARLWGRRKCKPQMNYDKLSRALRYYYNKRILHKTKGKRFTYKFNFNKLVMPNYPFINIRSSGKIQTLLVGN
# Outline: as §1
# [9] = biological target: ETV6 (Homo sapiens, UniProt P41212 1-452)
# Chain of ETV6 (P41212 whole entry): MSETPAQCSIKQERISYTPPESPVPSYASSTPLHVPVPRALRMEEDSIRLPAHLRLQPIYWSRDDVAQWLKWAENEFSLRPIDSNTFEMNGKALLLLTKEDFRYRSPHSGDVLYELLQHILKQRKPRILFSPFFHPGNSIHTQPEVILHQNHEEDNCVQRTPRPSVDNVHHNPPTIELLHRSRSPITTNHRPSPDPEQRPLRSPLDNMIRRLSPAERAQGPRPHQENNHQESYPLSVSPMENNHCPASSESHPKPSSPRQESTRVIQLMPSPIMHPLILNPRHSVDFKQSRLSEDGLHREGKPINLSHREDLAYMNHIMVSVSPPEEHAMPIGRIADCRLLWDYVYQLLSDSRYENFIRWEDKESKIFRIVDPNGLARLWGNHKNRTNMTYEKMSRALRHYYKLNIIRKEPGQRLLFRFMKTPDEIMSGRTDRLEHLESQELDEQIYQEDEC
# Outline: as §1
# Chain of ETV1 (P50549 whole entry, the tested form may be a part): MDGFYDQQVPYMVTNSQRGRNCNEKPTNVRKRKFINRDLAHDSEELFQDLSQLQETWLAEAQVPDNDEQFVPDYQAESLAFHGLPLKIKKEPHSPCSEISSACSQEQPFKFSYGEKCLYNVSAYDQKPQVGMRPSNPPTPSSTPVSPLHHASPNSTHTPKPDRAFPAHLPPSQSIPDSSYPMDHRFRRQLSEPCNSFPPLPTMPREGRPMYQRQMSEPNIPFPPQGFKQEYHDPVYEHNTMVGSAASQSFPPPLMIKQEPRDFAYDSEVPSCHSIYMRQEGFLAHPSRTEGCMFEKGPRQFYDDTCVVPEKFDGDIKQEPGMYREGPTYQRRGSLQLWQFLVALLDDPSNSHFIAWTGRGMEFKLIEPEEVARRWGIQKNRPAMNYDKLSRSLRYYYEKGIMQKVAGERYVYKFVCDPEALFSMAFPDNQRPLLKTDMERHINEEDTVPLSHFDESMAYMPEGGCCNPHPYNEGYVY
sequence,measurement,setting,value
CTATCT,binding signal,[1],"1.24 fold enrichment (6-mer frequency, TF over GST control)"
same,binding signal,[2],"1.42 fold enrichment (6-mer frequency, TF over GST control)"
same,binding signal,[3],"1.39 fold enrichment (6-mer frequency, TF over GST control)"
same,binding signal,[4],"1.39 fold enrichment (6-mer frequency, TF over GST control)"
same,binding signal,[5],"1.3 fold enrichment (6-mer frequency, TF over GST control)"
same,binding signal,[6],"1.4 fold enrichment (6-mer frequency, TF over GST control)"
same,binding signal,[7],"1.3 fold enrichment (6-mer frequency, TF over GST control)"
same,binding signal,[8],"1.28 fold enrichment (6-mer frequency, TF over GST control)"
same,binding signal,[9],"1.32 fold enrichment (6-mer frequency, TF over GST control)"
